The source of these data is publication PMC5540273 (PLoS ONE, 2017).

Holding throughout (details): concentration: 1 μM, replicates: in singlicate; n = 1
Assay [1] has as its system PIM1.
The test system of assay [2] is PIM2.
Assay [3] deals with PIM3.
For assay [4], the system named is PIP5K1A.
In assay [5] the test system is PIP5K1C.
The subject of assay [6] is PIP5K2B.
Assay [7] relates to T1, PIP5K2C.
T1 construct: gene PIP4K2C

For assay [8], the system named is T2, PKAC-alpha.
T2 construct: gene PRKACA

For assay [9], the system named is T3, PKAC-beta.
T3 construct: gene PRKACB

Assay [10] deals with PKMYT1.
Assay [11] has as its system PKN1.
In assay [12] the test system is PKN2.
Assay [13] deals with PLK1.
The subject of assay [14] is PLK2.
Assay [15] deals with PLK3.
Assay [16] concerns PLK4.
Assay [17] relates to PRKCD.
The subject of assay [18] is PRKCE.
For assay [19], the system named is PRKCH.
For assay [20], the system named is PRKCI.
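Note: KINOMEscan kinase panel screen.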

As to `Cc1cccc(-c2nc(-c3ccc(S(C)(=O)=O)cc3)sc2-c2ccnc(NCCc3ccccc3)c2)c1`, the “%Inh” value stood at 0% in assay [1]; 9% in assay [2]; 0% in assay [3]; 2% in assay [4]; 17% in assay [5]; 22% in assay [6]. In addition, the “%Inh” value is reported as 7% in assay [7]; 0% in assay [8]; 17% in assay [9]; 0% in [10]; 6% in [11]; 13% in [12]. Also, the “%Inh” value in assay [13] turned out to be 0%; in assay [14], 5%; in assay [15], 0%; in assay [16], 7%; in assay [17] it was 8%; in assay [18] it was 0%. Also, the “%Inh” value in assay [19] was found to be 14%; in assay [20] it was 6%.

Consider `Clc1cc(Cl)cc(Nc2ccnc(Nc3cc(Cl)cc(Cl)c3)n2)c1` [GSK175726], for which the “%Inh” value in assay [1] turned out to be 20%; in assay [2] it was 0%; in assay [3], 0%; in [4], 9%; in assay [5] it was 39%; in assay [6] it was 7%. For the same compound, the “%Inh” value in [7] was found to be 26%; in assay [8], 10%; in [9], 0%; in assay [10], 8%; in [11], 31%; in assay [12], 0%. In addition, the “%Inh” value in [13] was 0%; in assay [14], 3%; in assay [15] it was 1%; in assay [16], 78%; in assay [17], 7%; in assay [18], 13%. For the same compound, the “%Inh” value was 22% in assay [19] and 15% in assay [20].

Take `Nc1nc(-c2nccs2)c(-c2ccnc3ccccc23)s1` [GW693542]: the “%Inh” value is 9% in assay [1]; 0% in assay [2]; 0% in assay [3]; 0% in assay [4]; 45% in assay [5]; 0% in assay [6]. Moreover, the “%Inh” value was 28% in assay [7]; 0% in assay [8]; 13% in assay [9]; 0% in [10]; 6% in assay [11]; 2% in assay [12]. In addition, the “%Inh” value in assay [13] was 0%; in assay [14], 0%; in assay [15] it was 0%; in [16] it was 0%; in assay [17], 1%; in [18] it was 8%. The figures for the “%Inh” value in assay [19] and in assay [20] were 16% and 30%, respectively.

Turning to `CN(C)CCN(C)C(=O)c1cc(-c2ccncc2)c(-c2ccc(Cl)c(O)c2)o1.Cl.Cl` [SB-710397], the “%Inh” value is listed as 0% in [1]; 0% in [2]; 0% in assay [3]; 1% in [4]; 67% in assay [5]; 8% in assay [6]. Moreover, the “%Inh” value amounted to 42% in [7]; 9% in assay [8]; 0% in assay [9]; 0% in assay [10]; 17% in assay [11]; 0% in assay [12]. Besides, the “%Inh” value was 8% in assay [13]; 0% in [14]; 0% in [15]; 0% in assay [16]; 0% in [17]; 47% in [18]. Also, the entries for the “%Inh” value in [19] and in assay [20] were 22% and 33%, respectively.

Consider `O=C(Nc1n[nH]c2cc(-c3cccc(F)c3F)ccc12)C1CC1` [SB-733894], for which the “%Inh” value in [1] worked out at 8%; in assay [2] it was 0%; in assay [3], 32%; in [4], 0%; in [5], 0%; in assay [6], 0%. The “%Inh” value came to 0% in assay [7]; 0% in assay [8]; 0% in assay [9]; 40% in [10]; 39% in [11]; 6% in assay [12]. Also, the “%Inh” value in assay [13] was found to be 0%; in assay [14], 26%; in assay [15] it was 13%; in assay [16], 22%; in [17], 7%; in [18], 0%. In addition, the results for the “%Inh” value in assay [19] and in assay [20] were 0% and 21%, respectively.

`O=C1NC(=O)C(N2CCc3ccccc32)=C1c1ccccc1Cl` [SB-373598]: the “%Inh” value in assay [1] was determined as 0%; in [2], 9%; in [3], 7%; in assay [4], 0%; in assay [5] it was 29%; in assay [6] it was 35%. The “%Inh” value in [7] turned out to be 1%; in assay [8], 22%; in assay [9], 39%; in assay [10] it was 11%; in assay [11] it was 0%; in [12] it was 13%. The “%Inh” value in [13] was found to be 14%; in assay [14], 0%; in assay [15] it was 0%; in assay [16], 12%; in assay [17], 19%; in assay [18], 3%. Also, the “%Inh” value in assay [19] was 30%; in [20], 0%.

On to `Cc1ccc(NC(=O)Nc2cc(C(C)(C)C)nn2-c2ccccc2)cc1` [GSK1014915], for which the “%Inh” value worked out at 0% in assay [1]; 0% in assay [2]; 0% in [3]; 0% in assay [4]; 29% in [5]; 12% in assay [6]. Also, the “%Inh” value in [7] is recorded as 3%; in assay [8] it was 0%; in assay [9], 0%; in assay [10], 14%; in assay [11] it was 53%; in [12], 0%. In addition, the “%Inh” value in assay [13], in assay [14], in [15], in assay [16], in [17] and in assay [18] was 0% each time. For the same compound, the “%Inh” value in [19] is 5%; in assay [20], 28%.

As to `O=c1cc(N2CCOCC2)nc2n(Cc3cccc(Cl)c3Cl)ccn12` [GSK2286295], the “%Inh” value in assay [1] amounted to 4%; in [2] it was 0%; in assay [3], 5%; in assay [4], 0%; in [5], 16%; in [6] it was 2%. For the same compound, the “%Inh” value in assay [7] was 0%; in [8], 16%; in assay [9] it was 5%; in assay [10] it was 2%; in assay [11], 0%; in assay [12], 0%. Besides, the “%Inh” value in assay [13] amounted to 10%; in [14] it was 0%; in [15], 0%; in [16] it was 0%; in assay [17], 0%; in [18], 0%. The “%Inh” value in [19] worked out at 20%; in assay [20] it was 48%.

As for `Cl.NC(=O)c1cccc(Nc2nccc(Nc3ccc(Oc4cccc(Cl)c4)c(Cl)c3)n2)c1` [GW659008], the “%Inh” value in assay [1] is 15%; in assay [2], 0%; in assay [3] it was 1%; in assay [4] it was 15%; in assay [5], 45%; in assay [6], 32%. The “%Inh” value in assay [7] came to 60%; in assay [8] it was 0%; in [9], 0%; in assay [10], 0%; in assay [11], 0%; in [12], 0%. The “%Inh” value in assay [13] stood at 5%; in assay [14], 0%; in assay [15], 0%; in assay [16] it was 0%; in assay [17] it was 27%; in [18], 27%. The “%Inh” value in [19] and in assay [20] was 10% in each case.

As for `Cc1nnc(-c2ccc3occ(-c4ccc(S(C)=O)cc4)c3c2)[nH]1` (stereo not shown), the “%Inh” value in assay [1] worked out at 32%; in [2], 58%; in assay [3] it was 35%; in assay [4] it was 0%; in assay [5], 63%; in assay [6] it was 35%. In addition, the “%Inh” value in [7] came to 61%; in assay [8] it was 9%; in assay [9] it was 0%; in assay [10], 21%; in [11] it was 0%; in [12] it was 0%. Moreover, the “%Inh” value in [13] is 0%; in assay [14], 14%; in assay [15], 7%; in assay [16], 11%; in assay [17], 13%; in assay [18] it was 7%. For the same compound, the “%Inh” value in assay [19] and in assay [20] was 0% throughout.

As for `Cc1ccc(C(=O)Nc2ccc(Nc3ccnc4cc(-c5ccccn5)ccc34)cc2O)cc1.Cl` [GW440146], the “%Inh” value in assay [1] came out at 16%; in [2] it was 0%; in [3] it was 12%; in assay [4], 35%; in [5], 0%; in assay [6], 11%. In addition, the “%Inh” value in [7] was determined as 31%; in [8], 0%; in assay [9], 8%; in [10], 0%; in assay [11], 0%; in assay [12] it was 0%. The “%Inh” value in [13] is given as 0%; in assay [14], 0%; in assay [15] it was 0%; in assay [16], 10%; in assay [17] it was 0%; in assay [18] it was 0%. The “%Inh” value in [19] is listed as 24%; in assay [20], 5%.

Consider `Cl.Oc1ccc(-c2nc(-c3ccccc3)[nH]c2-c2ccncc2)cc1` [SB-428218], for which the “%Inh” value in assay [1] is given as 44%; in assay [2], 0%; in assay [3] it was 42%; in assay [4] it was 72%; in assay [5] it was 49%; in assay [6] it was 0%. For the same compound, the “%Inh” value was found to be 58% in assay [7]; 0% in [8]; 16% in [9]; 14% in assay [10]; 0% in assay [11]; 0% in [12]. In addition, the “%Inh” value in assay [13] is recorded as 0%; in assay [14], 0%; in assay [15] it was 0%; in assay [16], 0%; in assay [17] it was 0%; in assay [18], 33%. Further, the figures for the “%Inh” value in assay [19] and in assay [20] were 0% and 12%, respectively.

`COc1cc2ncn(-c3cc(OCC4CCCO4)c(C(N)=O)s3)c2cc1OC` (stereo not shown) [GSK204607]: the “%Inh” value was 17% in assay [1]; 0% in [2]; 0% in assay [3]; 6% in assay [4]; 84% in assay [5]; 9% in [6]. In addition, the “%Inh” value stood at 33% in assay [7]; 0% in [8]; 0% in [9]; 0% in assay [10]; 0% in assay [11]; 0% in assay [12]. The “%Inh” value is given as 98.9% in assay [13]; 99.4% in assay [14]; 98.3% in assay [15]; 0% in assay [16]; 0% in [17]; 2% in assay [18]. Moreover, the “%Inh” value worked out at 0% in assay [19] and 100% in [20].

As for `CC(C)(C)c1ccc(C(=O)Nc2cn3cc(Cl)ccc3n2)cc1`, the “%Inh” value turned out to be 0% in [1]; 13% in assay [2]; 0% in assay [3]; 0% in assay [4]; 44% in assay [5]; 0% in assay [6]. For the same compound, the “%Inh” value in assay [7] is recorded as 48%; in assay [8], 8%; in assay [9], 0%; in assay [10], 0%; in assay [11], 0%; in [12], 1%. Also, the “%Inh” value in assay [13] was found to be 13%; in [14], 0%; in assay [15], 1%; in assay [16], 0%; in assay [17], 4%; in assay [18], 13%. In addition, the “%Inh” value in assay [19] turned out to be 2%; in [20] it was 100%.
